Experimental data reported in PubChem BioAssay AID1159580 (chemical genetic matrix, 2015).
Screen size: about 5,500 compounds; about 2,000 (36%) were called active. Roughly 18% stayed inconclusive and do not appear here. Cut-off read from the data, not from the text of the source: active = normalized growth mostly below about 0.91 (no sharp cut-off); inconclusive = no clear call, values can overlap the other calls; inactive = mostly above about 0.92. The list shows a part of the results.

Assay: chemical genetic growth profiling, strain panel (AID 1159580);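 note: tested at 20 µM; growth read once vehicle control cultures reached saturation at 30 °C; 1 = growth at the plate median or of vehicle wells; lower values mean less growth of the strain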
Settings: S. cerevisiae deletion strains, growth OD

Measured: normalized growth

CCn1cc([N+](=O)[O-])nc1C
inactive: locus YAL013W, strain DEP1, active compounds read low 1 | locus YBR229C, strain ROT2, active compounds read low 1.02 | locus YDL101C, strain DUN1, active compounds read low 1.03 | locus YDR150W, strain NUM1, active compounds read low 1.03 | locus YEL061C, strain CIN8, active compounds read low 0.981 | locus YGR078C, strain PAC10, active compounds read low 1.02 | locus YHR030C, strain SLT2, active compounds read low 1.05 | locus YHR087W, strain rtc3, active compounds read low 0.975 | locus YJR043C, strain POL32, active compounds read low 1.06 | locus YJR075W, strain HOC1, active compounds read low 1 | locus YKL190W, strain CNB1, active compounds read low 1 | locus YLR039C, strain RIC1, active compounds read low 0.987 | locus YLR058C, strain SHM2 (second series), active compounds read low 0.998 | locus YLR085C, strain ARP6, active compounds read low 0.982 | locus YLR262C, strain YPT6, active compounds read low 0.979 | locus YML094W, strain GIM5, active compounds read low 0.968 | locus YMR219W, strain ESC1, active compounds read low 0.983 | locus YMR263W, strain SAP30, active compounds read low 1.01 | locus YNL128W, strain TEP1, active compounds read low 1.02 | locus YNL153C, strain GIM3, active compounds read low 1.02 | locus YNL298W, strain CLA4 (second series), active compounds read low 1 | locus YNL322C, strain KRE1, active compounds read low 0.997 | locus YNR030W, strain Alg12, active compounds read low 0.976 | locus YPL055C, strain LGE1, active compounds read low 1.01 | locus YPL241C, strain CIN2, active compounds read low 1.02 | locus YPR135W, strain CTF4, active compounds read low 1.05
